# Bioassay records from PubChem BioAssay.
# Only some compounds are listed: those with a hit (about 6.3% of all), similar ones and a draw of the others.
# tim23-1 inh: growth inhibitors of tim23-1 mutant yeast, primary screen, luminescence, uHTS | S. cerevisiae tim23-1 growth, BacTiter-Glo luminescence, 24 h | inhibition, % at 20 µM | 1.3% of 330,000 active;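 active means growth inhibition of the mutant yeast at or above 50%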;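 further: temperature-sensitive mutant grown at 25 °C; plate controls were DMSO-treated mutant yeast for no effect and medium wells lacking yeast for full effect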
# tim10-1 inh: growth inhibitors of tim10-1 mutant yeast, primary screen, luminescence, uHTS | S. cerevisiae tim10-1 ts strain growth, BacTiter-Glo, 24 h | inhibition, % at 20 µM | 2.2% of 330,000 active | AID 463190, 2010;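 active means inhibition of at least 40%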;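 further: mutant grown at 25 °C; 0% = DMSO wells with yeast and 100% = wells holding no yeast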
# TIM10 inh: growth inhibitors of isogenic TIM10 control yeast, primary screen, counter-screen for tim10-1 yeast inhibitor project, luminescence, uHTS; S. cerevisiae TIM10 strain growth, BacTiter-Glo luminescence, 24 h; inhibition, % at 10 µM; 1.4% of 330,000 active; AID 463195, 2010;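 active means inhibition of 40% or more at the single tested concentration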;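 further: wild-type TIM10 isogenic control strain grown at permissive 25 °C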
# MPTP inh: mitochondrial permeability transition pore inhibitors, primary screen, biochemical, isolated mouse mitochondria, absorbance; Ca2+ swelling absorbance, 30 min; inhibition, % at 10 µM; 1.4% of 360,000 active; AID 602449, 2012;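 active means inhibition of 50% or more, scaled per plate between neutral and stimulator controls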;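 further: 0% = DMSO wells given calcium and 100% = 1 mM EGTA wells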
# Mdm2-MdmX inh: inhibitors of human Mdm2-MdmX association, primary screen, cell-based, luminescence, split luciferase, SaOS-2, uHTS; Protein Mdm4 (Homo sapiens) + E3 ubiquitin-protein ligase Mdm2 (Homo sapiens), …; SaOS-2 split-luciferase Mdm2/MdmX complementation; 3% of 330,000 active; inhibition, % at 8 µM;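 active means inhibition of at least 50% at 8 µM in the primary screen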
# Target sequence (O15151 whole entry, looked up): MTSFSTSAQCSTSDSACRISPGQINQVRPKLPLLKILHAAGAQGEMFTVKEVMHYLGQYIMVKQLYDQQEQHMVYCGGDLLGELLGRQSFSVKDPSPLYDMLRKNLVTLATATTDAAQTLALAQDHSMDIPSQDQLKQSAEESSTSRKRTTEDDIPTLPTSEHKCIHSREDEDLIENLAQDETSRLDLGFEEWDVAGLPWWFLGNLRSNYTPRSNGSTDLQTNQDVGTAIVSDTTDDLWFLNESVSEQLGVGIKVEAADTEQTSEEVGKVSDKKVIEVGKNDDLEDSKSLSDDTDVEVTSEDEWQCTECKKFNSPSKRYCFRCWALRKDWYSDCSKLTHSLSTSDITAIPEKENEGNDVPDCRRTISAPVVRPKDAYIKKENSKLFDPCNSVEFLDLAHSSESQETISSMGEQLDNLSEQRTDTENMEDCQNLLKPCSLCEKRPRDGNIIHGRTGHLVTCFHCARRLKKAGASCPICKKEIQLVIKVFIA
# Target sequence (Q00987 whole entry, looked up): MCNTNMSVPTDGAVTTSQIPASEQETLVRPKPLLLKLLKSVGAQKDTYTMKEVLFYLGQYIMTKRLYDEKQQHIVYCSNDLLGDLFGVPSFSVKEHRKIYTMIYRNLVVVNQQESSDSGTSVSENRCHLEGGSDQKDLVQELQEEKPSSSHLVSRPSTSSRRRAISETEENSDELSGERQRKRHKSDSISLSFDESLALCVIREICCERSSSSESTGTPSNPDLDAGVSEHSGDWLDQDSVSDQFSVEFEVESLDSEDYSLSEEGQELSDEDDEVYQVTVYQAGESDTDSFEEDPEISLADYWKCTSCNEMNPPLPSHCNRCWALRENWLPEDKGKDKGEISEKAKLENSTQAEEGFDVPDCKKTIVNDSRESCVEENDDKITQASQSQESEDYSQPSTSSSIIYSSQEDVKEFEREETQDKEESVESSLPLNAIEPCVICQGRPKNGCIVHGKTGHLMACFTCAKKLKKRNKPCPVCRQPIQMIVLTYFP
# Rh123 counter: fluorescence retest of MPTP screen hits in isolated mitochondria, single concentration. 78% of 5,000 active. inhibition, % at 10 µM. shares compounds with MPTP inh. membrane potential, Rhodamine 123 fluorescence; in the data active means inhibition above about 22%;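 further: 0% = DMSO vehicle and 100% = positive control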
# MPTP swell DR: mitochondrial permeability transition pore inhibitors, dose response, biochemical, absorbance, uHTS hits; shares compounds with MPTP inh; isolated mitochondria swelling; IC50, µM; 58% of 780 active; AID 651561, 2012; in the data active means IC50 below about 20 µM
# MPTP cs DR: fluorescent counter-screen in isolated mitochondria, dose response, counter-screen for MPTP inhibitor project, biochemical, fluorescence, uHTS hits; isolated mitochondria counterscreen, fluorescence read-out; IC50, µM; AID 651564, 2012; shares compounds with MPTP inh; 49% of 780 active; in the data active means IC50 below about 80 µM
# Starred values were filed as active, the others as inactive; i = inactive; . = no result given; ! = a repeat was not active.
SMILES,tim23-1 inh,tim10-1 inh,TIM10 inh,MPTP inh,Mdm2-MdmX inh,Rh123 counter,others
Cc1nnc(SC(C)C(=O)Nc2sc3c(c2C#N)CCCC3)[nH]c1=O (configuration not stated),15,14,-6,0,6,.,
CCC(CC)C(=O)Nc1cccc(S(=O)(=O)c2cccc(NC(=O)C(CC)CC)c2)c1,16,25,-4,58*,1,36*,
O=C(Nc1cccc([N+](=O)[O-])c1)ONC1=NCCCCC1,2,15,-4,68*,-7,77*,
Cc1ccc(/C=C2\SC(=S)N(c3c(C)n(C)n(-c4ccccc4)c3=O)C2=O)cc1,31,25,16,1,10,.,
O=C1CCC(c2ccccc2)N1c1ccccc1 (configuration not stated),.,.,.,-1,.,.,
COc1ccc(CCNc2ncnc3sc(C)cc23)cc1OC,12,-13,-1,101*,10,96*,
Fc1cccc(NC(=S)NNc2c3ccccc3nc3ccccc23)c1,.,.,.,92*,.,46*,
COc1ccccc1C(=O)NNC(=O)c1cc2ccccc2cc1O,.,.,.,2,.,.,
Fc1ccccc1C1c2cccn2CCN1C(=S)Nc1ccc(Br)cc1 (configuration not stated),33,40,23,101*,9,92*,
Cc1ccc(NC(=S)NCc2ccccc2)cc1S(=O)(=O)N1CCCCC1,30,12,12,75*,14,75*,
COC(=O)C1CCCCN1C(=O)c1cc(COc2cccc3cccnc23)on1 (configuration not stated),17,21,-3,1,2,.,
O=C(Cc1csc(NC(=O)Nc2ccc(Cl)cc2)n1)NC1CCCC1,1,13,1,94*,-1,81*,
Cc1ccc(CN(Cc2cc3cccc(C)c3[nH]c2=O)C(=S)NCCCN(C)C)cc1,10,-1,6,65*,47,-13,MPTP swell DR=12*;MPTP cs DR=>80
CCN(CC)C(=O)C1=C(C)N(CCCOC)C(=O)C(CC(=O)NCCc2ccccn2)C1 (configuration not stated),.,.,.,-3,.,.,
COc1cccc(NC(=O)Nc2ccc(C)c(Cl)c2)c1,2,-9,-2,80*,-44,90*,
CC(=O)c1ccc2c(c1)CC1(C2)Cc2cc3c(cc2C1)C(=O)CC3 (configuration not stated),.,.,.,1,.,.,
CC(C)c1ccc(NC(=S)NC2CCCCCC2)cc1,34,21,37,74*,-66,87*,
O=C(Nc1cccc([N+](=O)[O-])c1)Nc1ccc2c(c1)OCCO2,0,10,17,62*,-130,91*,
O=C(CNc1cc(S(=O)(=O)N2CCCC2)ccc1OCC(F)(F)F)Nc1cccc(C(F)(F)F)c1,11,-4,-3,51*,4,48*,
c1cncc(-c2ccc3ncnc(NCc4cccs4)c3c2)c1,22,17,14,2,17,.,
CC12CCC(/C(=C/NNc3ccc([N+](=O)[O-])cc3[N+](=O)[O-])C1=O)C2(C)C (configuration not stated),.,.,.,2,.,.,
O=C(NCCCn1ccnc1)Nc1ccc(Cl)c(Cl)c1,-17,21,-2,79*,19,88*,
C=CCNCCCCOc1ccc(Br)cc1C,21,26,-7,71*,22,-4,MPTP swell DR=8.3*;MPTP cs DR=>80
O=C(O)c1ccc(NC(=S)NC2CCCCC2)cc1,20,12,3,0,5,.,
Cc1[nH]n(C(N)=S)c(=O)c1N=Nc1cccc(Cl)c1,2,-12,8,-1,-33,.,
SMILES,tim23-1 inh,tim10-1 inh,TIM10 inh,MPTP inh,Mdm2-MdmX inh,Rh123 counter,others
CC(=O)c1cccc(Nc2nc(=O)c3cccnc3s2)c1,8,23,18,-1,15,.,
COc1ccccc1C(=O)Nc1ccc(C(=O)O)cc1,14,-4,12,-2,1,.,
Cc1ccccc1-c1cc2nc(NCc3ccc(N(C)C)cc3)n(C)c(=O)c2s1,.,.,.,2,.,.,
CCOC(=O)C1(C)CCCN(C(=O)c2ccc(OC)cc2OC)C1 (configuration not stated),.,.,.,0,.,.,
COCCCC/C(=N\OCCN)c1ccc(C(F)(F)F)cc1,37,-13,8,82*!,5,-19,MPTP swell DR=13*;MPTP cs DR=>80
Cc1c(NC(=O)Nc2ccc(Cl)c(Cl)c2)sc(=S)n1C,36,31,15,51*,32,64*,
Cc1cc(C(C)(C)C)ccc1OCCCCN1CCCC1,-4,-6,20,51*,19,7,MPTP swell DR=6.8*;MPTP cs DR=13*
N#Cc1cnc(=S)n(-c2cc(C(F)(F)F)cc(C(F)(F)F)c2)c1N,.,.,.,15,.,.,
CC1(C(=O)Nc2cccc3c2CCCC3)CCN1C(=O)c1cccc(F)c1 (configuration not stated),.,.,.,-1,.,.,
Fc1ccc(NC(=S)Nc2cccc(Cl)c2)cc1,22,24,15,86*,15,97*,
N#Cc1cc(C(=O)c2cc(Br)ccc2O)cn(Cc2ccccc2)c1=O,1,2,2,52*,25,77*,
Cc1cc([N+](=O)[O-])ccc1NC(=S)NC1CCCC1,21,28,8,67*,9,97*,
CN(c1ccc(F)cc1)S(=O)(=O)c1ccc(Cl)c(C(=O)NCC(c2ccco2)N2CCCCC2)c1 (configuration not stated),21,15,6,-1,6,.,
CCNC(=S)NN=C1CCC(C(C)(C)C)CC1 (configuration not stated),15,28,-2,2,0,.,
COc1ccccc1NC(=O)Cc1csc(NC(=S)Nc2ccc(C)cc2)n1,3,29,-12,72*,25,75*,
Cc1cc(C)cc(NC(=S)/N=C(\N)Nc2nc(C)c3ccccc3n2)c1,25,22,24,56*,29,-9,MPTP swell DR=>100;MPTP cs DR=>80
CO/N=C(\C)c1ncc(C(F)(F)F)cc1N1CCOCC1,9,5,4,6,-10,.,
CC(C)CC(NS(=O)(=O)c1ccccc1)C(=O)O (configuration not stated),-10,11,0,2,20,.,
